Reference: PubChem BioAssay AID1159580 (chemical genetic matrix, 2015)
Screen size: about 5,500 compounds; about 2,000 (36%) were called active. About 18% were inconclusive and are not listed. Rule as the data show it: active = normalized growth mostly below about 0.91 (no sharp cut-off); inconclusive = no clear call, values can overlap the other calls; inactive = mostly above about 0.92. Some of the results follow.

Experiment: chemical genetic growth profiling, strain panel (AID 1159580);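 also: tested at 20 µM; growth read once vehicle control cultures reached saturation at 30 °C; 1 = growth at the plate median or of vehicle wells; lower values mean less growth of the strain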
Conditions: S. cerevisiae deletion strains, growth OD

Measured: normalized growth

Cc1cc(=O)c2c(O)c(C)c(O)cc2o1
inactive: locus YAL021C, strain ccr4, stronger effect = lower value 1 | locus YAL026C, strain drs2, stronger effect = lower value 1.04 | locus YAL030W, strain snc1, stronger effect = lower value 1.02 | locus YBL061C, strain skt5, stronger effect = lower value 1.02 | locus YBR009C, strain hhf1, stronger effect = lower value 1.01 | locus YBR021W, strain FUR4, stronger effect = lower value 0.91 | locus YBR023C, strain chs3, stronger effect = lower value 1.03 | locus YBR171W, strain sec66, stronger effect = lower value 1.03 | locus YBR229C, strain ROT2, stronger effect = lower value 1.02 | locus YBR231C, strain swc5, stronger effect = lower value 1.02 | locus YBR279W, strain paf1, stronger effect = lower value 1.01 | locus YCL011C, strain gbp2, stronger effect = lower value 1.04 | locus YCL016C, strain dcc1, stronger effect = lower value 1.01 | locus YCL029C, strain bik1, stronger effect = lower value 0.975 | locus YCL069W, strain vba3, stronger effect = lower value 1.02 | locus YCR088W, strain abp1, stronger effect = lower value 1.02 | locus YDL005C, strain med2, stronger effect = lower value 1.02 | locus YDL035C, strain GPR1, stronger effect = lower value 0.978 | locus YDL040C, strain nat1, stronger effect = lower value 1.01 | locus YDL074C, strain BRE1, stronger effect = lower value 0.973 | locus YDL101C, strain DUN1, stronger effect = lower value 0.991 | locus YDL134C, strain PPH21, stronger effect = lower value 0.983 | locus YDL185W, strain tfp1, stronger effect = lower value 0.983 | locus YDL192W, strain arf1, stronger effect = lower value 0.954 | locus YDR001C, strain nth1, stronger effect = lower value 1.02 | locus YDR069C, strain doa4, stronger effect = lower value 1.02 | locus YDR101C, strain arx1, stronger effect = lower value 0.957 | locus YDR137W, strain rgp1, stronger effect = lower value 1.03 | locus YDR159W, strain sac3, stronger effect = lower value 1.03 | locus YDR162C, strain NBP2, stronger effect = lower value 0.922 | locus YDR195W, strain ref2 1.01 | locus YDR297W, strain sur2, stronger effect = lower value 1.01 | locus YDR318W, strain mcm21, stronger effect = lower value 0.95 | locus YDR334W, strain swr1, stronger effect = lower value 1.01 | locus YDR335W, strain msn5, stronger effect = lower value 1.04 | locus YDR388W, stronger effect = lower value 0.988 | locus YDR392W, strain spt3, stronger effect = lower value 1.04 | locus YDR502C, strain sam2, stronger effect = lower value 0.935 | locus YEL003W, strain gim4, stronger effect = lower value 1.02 | locus YEL037C, strain rad23, stronger effect = lower value 1.03 | locus YEL061C, strain CIN8 (second series), stronger effect = lower value 1.01 | locus YEL061C, strain CIN8, stronger effect = lower value 1 | locus YER015W, strain faa2, stronger effect = lower value 1.02 | locus YER016W, strain bim1, stronger effect = lower value 1.01 | locus YER110C, stronger effect = lower value 0.96 | locus YER111C, strain swi4, stronger effect = lower value 1.03 | locus YER155C, strain BEM2 (second series), stronger effect = lower value 1.04 | locus YER155C, strain BEM2, stronger effect = lower value 1.02 | locus YER167W, strain BCK2, stronger effect = lower value 1.01 | locus YFR010W, strain ubp6, stronger effect = lower value 1.04 | locus YGL078C, strain dbp3, stronger effect = lower value 0.949 | locus YGL086W, strain mad1, stronger effect = lower value 0.967 | locus YGL167C, strain pmr1, stronger effect = lower value 1.03 | locus YGL173C, strain kem1, stronger effect = lower value 1.02 | locus YGL227W, strain vid30, stronger effect = lower value 1.02 | locus YGL240W, strain doc1, stronger effect = lower value 1.01 | locus YGL248W, strain PDE1, stronger effect = lower value 0.997 | locus YGL253W, strain hxk2, stronger effect = lower value 1.02 | locus YGR078C, strain PAC10, stronger effect = lower value 0.963 | locus YGR135W, strain pre9, stronger effect = lower value 0.932 | locus YGR252W, strain gcn5, stronger effect = lower value 0.815 | locus YHR013C, strain ard1, stronger effect = lower value 1.07 | locus YHR027C, strain rpn1, stronger effect = lower value 1.03 | locus YHR079C, strain IRE1 (second series), stronger effect = lower value 0.978 | locus YHR094C, strain hxt1, stronger effect = lower value 0.984 | locus YHR129C, strain ARP1, stronger effect = lower value 1 | locus YHR142W, strain chs7, stronger effect = lower value 1.04 | locus YHR200W, strain rpn10, stronger effect = lower value 0.958 | locus YIL066C, strain RNR3, stronger effect = lower value 1.02 | locus YIL073C, strain SPO22, stronger effect = lower value 0.999 | locus YIL125W, strain kgd1, stronger effect = lower value 0.986 | locus YIR030C, strain dcg1, stronger effect = lower value 0.99 | locus YJL092W, strain hpr5, stronger effect = lower value 1.02 | locus YJL095W, strain BCK1 (second series), stronger effect = lower value 1.02 | locus YJL095W, strain BCK1, stronger effect = lower value 0.934 | locus YJL115W, strain asf1, stronger effect = lower value 1.03 | locus YJL129C, strain trk1, stronger effect = lower value 1.01 | locus YJL134W, strain LCB3, stronger effect = lower value 1.01 | locus YJL154C, strain vps35, stronger effect = lower value 1.03 | locus YJL164C, strain tpk1, stronger effect = lower value 1.01 | locus YJL166W, strain qcr8, stronger effect = lower value 1.01 | locus YJL168C, strain set2, stronger effect = lower value 0.994 | locus YJL187C, strain SWE1 (second series), stronger effect = lower value 0.971
